PubChem BioAssay (Tox21)
Results filed as inconclusive are left out. Calls of active or inactive are those of the source. Unless noted, calls follow the shape of the full dose curve.

Tests used:
[1] = Nuclear factor erythroid 2-related factor 2/antioxidant responsive element (Nrf2/ARE) small molecule agonists: qHTS cell viability counter screen in human keratinocytes (AID 1919968; active = well fitted curve in the direction sought with a large enough effect in the repeat runs; an effect the other way counts as inactive or inconclusive; also: nearly all actives have a fitted effect of over 55% in size; also: potency is read from the fitted curve at half-maximal effect)
Method in brief: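 HaCaT ARE reporter line, 1,500 cells/well; 5 h settle, 37 C/5% CO2; cpd in DMSO pinned; 23 h exposure; CellTiter-Fluor, 1 h; fluorescence.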

[2] = Nuclear factor erythroid 2-related factor 2/antioxidant responsive element (Nrf2/ARE) small molecule agonists: luciferase reporter gene qHTS assay in human keratinocytes (AID 1919969); also: nearly all actives have a fitted effect of over 35% in size
[3] = target: Gonadotropin-releasing hormone receptor (Homo sapiens) (UniProt P30968); experiment: Human gonadotropin-releasing hormone receptor (GnRHR) small molecule agonists, calcium flux assay in GnRHR-HEK293 cells (AID 1920063); also: nearly all actives have a fitted effect of over 35% in size
Method in brief: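 GnRHR-HEK293, 1500 cells/well, 18 h 37 C/5% CO2; Ca dye 1 h 37 C; cpd pinned (DMSO), agonist mode; kinetic FL 480/540, 3 min, 1 s reads; 15 conc, n=3.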

[4] = target: KiSS-1 receptor (Homo sapiens) (UniProt Q969F8); experiment: Human kisspeptin (KISS1R) small molecule agonists, calcium flux assay in KISS1R-HEK293 cells (AID 1920064; active = well fitted curve in the direction sought with a large enough effect in the repeat runs; an effect the other way counts as inactive or inconclusive)
Method in brief: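 Stable human KISS1R HEK293 line; 18 h plating, 37 C/5% CO2; calcium dye 1 h 37 C; compound pin transfer; kinetic fluorescence Ex/Em 480/540, 3 min.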

[5] = G protein-coupled receptor (GPCR) small molecule agonists, calcium flux assay: HEK293 wild type cell line counter screen (AID 1920065)
Method in brief: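 Kinetic fluorescence at Ex/Em 480/540, recorded every second over 3 min, served as the read-out after compound addition. Each compound was tested at 15 concentrations in triplicate on cells pre-loaded with calcium dye for 1 h.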

[6] = p53 small molecule agonists, cell-based qHTS assay with human liver microsomes (AID 1963577);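 also: p53 response element beta-lactamase reporter cells with liver microsomes plus NADPH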
Method in brief: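 HLM-supplemented p53RE-bla reporter assay: 16 h compound exposure at 37 C, microsomes and NADPH each 0.5 mg/mL final, read by fluorescence intensity.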

[7] = p53 small molecule agonists, cell-based qHTS assay with rat liver microsomes (AID 1963578)
Method in brief: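 Quantitative HTS of the Tox21 10K library: p53RE-bla cells, rat liver microsomes plus NADPH at 0.5 mg/mL final each, 16 h at 37 C, beta-lactamase fluorescence detection.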

[8] = p53 small molecule agonists, cell-based qHTS assay with human liver microsomes: qHTS cell viability counter screen (AID 1963579); also: nearly all actives have a fitted effect of over 45% in size
Method in brief: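 Viability of p53RE-bla cells is measured as CellTiter-Glo luminescence following a 16 h, 37 C incubation with compound, liver microsomes from human donors and NADPH.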

[9] = p53 small molecule agonists, cell-based qHTS assay with rat liver microsomes: qHTS cell viability counter screen (AID 1963580); also: nearly all actives have a fitted effect of over 45% in size
Method in brief: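 p53RE-bla HCT-116 cells (4,000/well) rested 5 h at 37 C, then given Tox21 compounds in DMSO with rat liver microsomes (0.5 mg/mL final) plus NADPH (0.5 mg/mL final) for 16 h at 37 C. Viability read by CellTiter-Glo luminescence after 30 min at room temperature.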

[10] = p53 small molecule agonists, cell-based qHTS assay: qHTS cell viability counter screen (AID 1963581); also: nearly all actives have a fitted effect of over 45% in size
Method in brief: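 HCT-116 p53RE-bla cells, 4,000/well, plated 5 h before compound pin transfer; 16 h at 37 C; bla substrate 2 h RT; then CellTiter-Glo, 30 min RT, luminescence.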

[11] = p53 small molecule agonists, cell-based qHTS assay (AID 1963582; active = well fitted activation curve with a large enough effect in the signal ratio in the repeat runs, not every such curve was filed as active; the % refers to the signal ratio)
Method in brief: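 Reporter line: p53RE-bla. Pre-incubation 5 h, 37 C, 5% CO2; compound (DMSO, pin tool) 16 h, 37 C; B/G FRET substrate 2 h RT; fluorescence intensity read.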

[12] = target: 5-hydroxytryptamine receptor 2A (Homo sapiens) (UniProt P28223); experiment: 5-hydroxytryptamine receptor 2A (HTR2A) small molecule antagonists, cell-based qHTS assay (AID 1963586); also: nearly all actives have a fitted effect of over 45% in size
Method in brief: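 Antagonist-mode intracellular calcium assay: DOI (4 nM) added after 5 min compound pre-incubation at room temperature to dye-loaded HTR2A-CHO cells. Fluorescence followed for 3 min, sampled every second.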

[13] = target: 5-hydroxytryptamine receptor 2A (Homo sapiens) (UniProt P28223); experiment: 5-hydroxytryptamine receptor 2A (HTR2A) small molecule agonists, cell-based qHTS assay (AID 1963587); also: nearly all actives have a fitted effect of over 30% in size
Method in brief: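 HTR2A-CHO cells, plated 18 h at 37 C/5% CO2, dye-loaded 1 h at 37 C; compounds in DMSO added by pin tool (agonist mode). Intracellular calcium flux read as kinetic fluorescence on FDSS over 2 min at 1 s intervals.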

[14] = target: Muscarinic acetylcholine receptor M1 (Homo sapiens) (UniProt P11229); experiment: Cholinergic receptor muscarinic 1 (CHRM1) small molecule antagonists, cell-based qHTS assay (AID 1963588); also: nearly all actives have a fitted effect of over 40% in size; also: potency is read from the fitted curve at half-maximal effect
Method in brief: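 CHRM1-CHO calcium-flux assay, antagonist mode. Cells were seeded 18 h, dye-loaded 1 h at 37 C and given compound for 5 min at RT, then acetylcholine was added at 50nM. FDSS fluorescence was read 3 min; 15 concentrations, three runs.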

[15] = target: Muscarinic acetylcholine receptor M1 (Homo sapiens) (UniProt P11229); experiment: Cholinergic receptor muscarinic 1 (CHRM1) small molecule agonists, cell-based qHTS assay (AID 1963589); also: nearly all actives have a fitted effect of over 35% in size
Method in brief: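 Human M1 in stable CHO line; 18 h plating, 1 h dye load 37 C; cpd added (agonist mode); Ca2+ fluorescence kinetic read, 1 s intervals; 15 conc, 3 runs.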

[16] = cAMP Responsive Elements (CRE) small molecule antagonists, cell-based qHTS assay (AID 1963591; active = well fitted inhibition curve with a large enough effect in the signal ratio in the repeat runs, not every such curve was filed as active; the % refers to the signal ratio)
Method in brief: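 Beta-lactamase reporter read by FRET substrate (LiveBLAzer B/G) after 2 h at room temperature. CRE-bla HEK293T cells had received compound plus 0.25 uM (final) NKH477 for 3 h at 37 °C.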

[17] = target: Beta-2 adrenergic receptor (Homo sapiens) (UniProt P07550); experiment: Adrenergic beta2 receptor (ADRB2) small molecule antagonists, cell-based qHTS assay (AID 1963592); also: series mostly up to about 92 µM; nearly all actives have a fitted effect of over 50% in size
Method in brief: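 Cells (CHO, stable ADRB2 overexpression) incubated 18-20hr at 37C; compounds added from DMSO; agonist mix (1nM isoproterenol, 100uM IBMX, 25uM Ro-20-1724) added; 0.5hr RT; d2-cAMP and anti-cAMP-cryptate added; 1hr RT; 665/615 nm read.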

[18] = target: D(2) dopamine receptor (Homo sapiens) (UniProt P14416); experiment: Dopamine D2 receptor (DRD2) small molecule agonists, cell-based qHTS assay (AID 1963594); also: nearly all actives have a fitted effect of over 35% in size
Method in brief: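 HEK293 cells stably expressing DRD2 were cultured 24 h at 37 C, then given Ro20-1724 (0.1 mM final) and compounds for 10 min at room temperature. NKH477 (200nM) was then added for 30 min. cAMP was read by HTRF.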

[19] = target: D(2) dopamine receptor (Homo sapiens) (UniProt P14416); experiment: Dopamine D2 receptor (DRD2) small molecule antagonists, cell-based qHTS assay (AID 1963595; active = well fitted inhibition curve with a large enough effect in the signal ratio in the repeat runs, with a control signal flat; the % refers to the signal ratio)
Method in brief: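 Antagonism was scored as restored cAMP in HEK293-DRD2 cells. These cells were stimulated with 200 nM NKH477 and 12 nM quinpirole for 30 min at room temperature, in the presence of 0.1 mM Ro20-1724.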

[20] = cAMP Responsive Elements (CRE) small molecule agonists, cell-based qHTS assay (AID 1963590)
Method in brief: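 HEK 293T CRE-bla, 2,000 cells/well, 18 h preincubation 37 C/5% CO2; cpds (DMSO) pinned, 3 h; LiveBLAzer B/G FRET substrate, 2 h RT.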

Measured: Potency

Gonadotropin-releasing hormone receptor (Homo sapiens), sequence (P30968 whole entry, looked up): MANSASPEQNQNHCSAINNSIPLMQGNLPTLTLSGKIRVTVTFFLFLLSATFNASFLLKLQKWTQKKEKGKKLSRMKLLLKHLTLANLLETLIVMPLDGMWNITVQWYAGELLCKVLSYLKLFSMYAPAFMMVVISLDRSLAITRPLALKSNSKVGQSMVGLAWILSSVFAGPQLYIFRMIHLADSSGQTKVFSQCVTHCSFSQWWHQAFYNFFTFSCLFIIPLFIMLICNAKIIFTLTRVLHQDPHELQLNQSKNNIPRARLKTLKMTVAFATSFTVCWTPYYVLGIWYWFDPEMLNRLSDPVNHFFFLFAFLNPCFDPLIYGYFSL
5-hydroxytryptamine receptor 2A (Homo sapiens), sequence (P28223 whole entry, looked up): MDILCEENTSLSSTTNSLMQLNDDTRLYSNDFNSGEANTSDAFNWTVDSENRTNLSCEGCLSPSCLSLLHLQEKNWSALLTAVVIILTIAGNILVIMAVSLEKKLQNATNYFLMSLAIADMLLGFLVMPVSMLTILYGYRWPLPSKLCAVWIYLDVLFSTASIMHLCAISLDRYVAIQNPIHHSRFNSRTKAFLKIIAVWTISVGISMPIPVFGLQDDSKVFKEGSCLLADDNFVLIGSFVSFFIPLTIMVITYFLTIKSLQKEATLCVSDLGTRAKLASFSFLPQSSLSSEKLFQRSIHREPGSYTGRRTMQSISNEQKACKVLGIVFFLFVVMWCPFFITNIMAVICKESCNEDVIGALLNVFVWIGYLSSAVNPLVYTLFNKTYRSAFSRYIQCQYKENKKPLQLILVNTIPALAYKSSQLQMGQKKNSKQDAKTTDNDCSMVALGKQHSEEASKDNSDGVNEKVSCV
KiSS-1 receptor (Homo sapiens), sequence (Q969F8 whole entry, looked up): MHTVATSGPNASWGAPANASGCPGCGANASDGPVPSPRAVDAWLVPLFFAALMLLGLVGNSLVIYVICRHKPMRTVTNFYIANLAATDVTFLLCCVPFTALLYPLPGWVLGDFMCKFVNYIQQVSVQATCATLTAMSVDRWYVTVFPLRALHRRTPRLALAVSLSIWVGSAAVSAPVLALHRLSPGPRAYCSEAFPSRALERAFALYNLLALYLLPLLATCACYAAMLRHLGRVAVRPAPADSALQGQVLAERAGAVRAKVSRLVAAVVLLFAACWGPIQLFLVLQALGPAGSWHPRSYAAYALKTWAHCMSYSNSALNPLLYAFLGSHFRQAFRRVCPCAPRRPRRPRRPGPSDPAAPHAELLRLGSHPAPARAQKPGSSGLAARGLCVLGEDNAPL
Beta-2 adrenergic receptor (Homo sapiens), sequence (P07550 whole entry, looked up): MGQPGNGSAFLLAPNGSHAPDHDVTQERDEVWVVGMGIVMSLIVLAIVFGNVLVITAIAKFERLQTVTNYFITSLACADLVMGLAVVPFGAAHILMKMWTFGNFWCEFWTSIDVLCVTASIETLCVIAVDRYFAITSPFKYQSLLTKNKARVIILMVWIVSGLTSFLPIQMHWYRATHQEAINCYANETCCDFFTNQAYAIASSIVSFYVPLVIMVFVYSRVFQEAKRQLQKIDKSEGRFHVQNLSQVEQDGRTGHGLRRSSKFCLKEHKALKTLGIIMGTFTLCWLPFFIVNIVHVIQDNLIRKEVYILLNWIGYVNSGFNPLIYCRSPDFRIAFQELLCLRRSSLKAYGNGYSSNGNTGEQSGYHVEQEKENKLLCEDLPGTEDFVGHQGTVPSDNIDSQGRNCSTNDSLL
Muscarinic acetylcholine receptor M1 (Homo sapiens), sequence (P11229 whole entry, looked up): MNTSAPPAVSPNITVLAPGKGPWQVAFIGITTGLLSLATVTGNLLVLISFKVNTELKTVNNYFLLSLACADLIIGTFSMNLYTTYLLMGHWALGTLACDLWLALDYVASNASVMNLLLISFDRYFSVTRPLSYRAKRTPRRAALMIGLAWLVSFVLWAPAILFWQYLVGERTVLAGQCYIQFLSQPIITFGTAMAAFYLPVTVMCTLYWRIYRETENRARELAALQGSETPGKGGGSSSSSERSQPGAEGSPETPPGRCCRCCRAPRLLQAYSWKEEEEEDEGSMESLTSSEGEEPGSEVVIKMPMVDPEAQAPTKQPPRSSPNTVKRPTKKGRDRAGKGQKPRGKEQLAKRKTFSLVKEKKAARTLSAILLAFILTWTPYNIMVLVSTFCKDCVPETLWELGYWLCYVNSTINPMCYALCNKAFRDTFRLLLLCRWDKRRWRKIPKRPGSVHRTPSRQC
D(2) dopamine receptor (Homo sapiens), sequence (P14416 whole entry, looked up): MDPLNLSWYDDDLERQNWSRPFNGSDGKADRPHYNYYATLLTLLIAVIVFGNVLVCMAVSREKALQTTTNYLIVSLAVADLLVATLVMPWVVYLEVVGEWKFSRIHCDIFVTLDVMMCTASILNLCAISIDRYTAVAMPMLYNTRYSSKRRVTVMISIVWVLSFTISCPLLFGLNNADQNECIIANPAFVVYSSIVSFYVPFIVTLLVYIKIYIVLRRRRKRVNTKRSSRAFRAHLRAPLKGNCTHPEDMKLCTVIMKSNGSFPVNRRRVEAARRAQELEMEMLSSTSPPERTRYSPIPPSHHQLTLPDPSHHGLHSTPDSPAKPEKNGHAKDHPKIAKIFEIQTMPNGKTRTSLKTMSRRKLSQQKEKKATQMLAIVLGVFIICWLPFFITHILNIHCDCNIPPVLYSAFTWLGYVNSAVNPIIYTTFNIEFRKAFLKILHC

CCCC(C)CO (stereo not drawn)
inactive: [1] | [2] | [3] | [4] | [5] | [6] | [7] | [8] | [9] | [10] | [11] | [12] | [13] | [14] | [15] | [16] | [17] | [18] | [19]

C/C(=C1\CCOC(=O)S1)N(C=O)Cc1cnc(C)nc1N
inactive: [1] | [2] | [3] | [4] | [5] | [6] | [7] | [8] | [9] | [10] | [11] | [12] | [13] | [14] | [15] | [16] | [17] | [18]

NCCN1CCNC1=O
inactive: [1] | [2] | [3] | [4] | [5] | [6] | [7] | [8] | [9] | [10] | [11] | [12] | [13] | [14] | [15] | [20] | [17] | [18] | [19]

Nc1ccc2c(S(=O)(=O)O)cccc2c1S(=O)(=O)O
inactive: [1] | [2] | [3] | [4] | [5] | [6] | [7] | [8] | [9] | [10] | [11] | [12] | [13] | [14] | [20] | [16] | [17] | [18]

O=C(O)CNC(=O)c1ccc(CO)o1
inactive: [1] | [2] | [3] | [4] | [5] | [6] | [7] | [8] | [9] | [10] | [11] | [12] | [13] | [14] | [20] | [16] | [17] | [18] | [19]

NCC1CCCC(CN)C1 (stereo not drawn)
active: [14] 18.8 µM
inactive: [1] | [2] | [3] | [4] | [5] | [6] | [7] | [8] | [9] | [10] | [11] | [12] | [13] | [20] | [16] | [17] | [19]

CO[Si](CCCCl)(OC)OC
inactive: [1] | [2] | [3] | [4] | [5] | [6] | [7] | [8] | [9] | [10] | [11] | [12] | [13] | [14] | [20] | [16] | [17] | [18] | [19]

CCCCN(CCO)CCO
inactive: [1] | [2] | [3] | [4] | [5] | [6] | [7] | [8] | [9] | [10] | [11] | [12] | [13] | [14] | [15] | [16] | [17] | [18]

Cc1ccc(-c2ccccc2)cc1
inactive: [1] | [2] | [3] | [4] | [5] | [6] | [7] | [8] | [9] | [10] | [11] | [12] | [13] | [14] | [15] | [16] | [17] | [18] | [19]

CN(C)CCCN(C)CCCN(C)C
inactive: [1] | [2] | [3] | [4] | [5] | [6] | [7] | [8] | [9] | [10] | [11] | [12] | [13] | [14] | [15] | [20] | [18]

CCCO[Si](OCCC)(OCCC)OCCC
inactive: [1] | [2] | [3] | [4] | [5] | [6] | [7] | [8] | [9] | [10] | [11] | [12] | [13] | [14] | [15] | [16] | [17] | [19]

C=C(C)C(=O)OCCC(F)(F)C(F)(F)C(F)(F)C(F)(F)C(F)(F)C(F)(F)F
inactive: [1] | [2] | [3] | [4] | [5] | [6] | [7] | [8] | [9] | [10] | [11] | [12] | [13] | [14] | [20] | [16] | [17] | [18] | [19]

COc1ccccc1N=Nc1c(S(=O)(=O)O)cc2cc(S(=O)(=O)O)cc(NC(C)=O)c2c1O
active: [1] 40.7 µM
inactive: [2] | [3] | [4] | [5] | [6] | [7] | [8] | [9] | [10] | [11] | [12] | [13] | [14] | [20] | [16]

CCCCCCCCCCCC[N+](C)(C)CCCS(=O)(=O)[O-]
inactive: [1] | [2] | [3] | [4] | [5] | [6] | [7] | [8] | [9] | [10] | [11] | [12] | [13] | [15] | [16] | [17] | [18] | [19]
active: [14] 33.8 µM

CO[Si](OC)(OC)c1ccccc1
inactive: [1] | [2] | [3] | [4] | [5] | [6] | [7] | [8] | [9] | [10] | [11] | [12] | [13] | [14] | [15] | [16] | [17] | [18] | [19]

CCOCCOCCOCC
inactive: [1] | [2] | [3] | [4] | [5] | [6] | [7] | [8] | [9] | [10] | [11] | [12] | [13] | [14] | [15] | [16] | [17] | [18]
